# Data: PubChem BioAssay
# Unmarked numbers belong to inactive results.
# Assay: small-molecule microarray binders of probe aXIP, primary screen, biochemical, NeuroSMM set, 635/667 nm fluorescence (AID 1119);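 further: probe is the protein aXip251-270 applied at 1 µg/mL to compound-printed slides; binding of probe to printed compounds measured as 667 nm fluorescence plus signal to noise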
# Settings: higher = more signal, called active from +8 up or from −8 down
row,SMILES,composite Z-score
1,[N-]=[N+]=Nc1ccccc1C[C@@]1(C(=O)N2CCOCC2)N=C(c2ccc(OCCCO)cc2)O[C@@H]1c1ccccc1,0.527
2,[N-]=[N+]=Nc1ccccc1C[C@]1(C(=O)O)COC(c2ccc(OCCCO)cc2)=N1,0.277
3,COCCOC(=O)N1C(=O)[C@@]2(c3cc(C#CC4=CCCCC4)ccc31)[C@H](c1ccccc1OCCO)N1[C@H](c3ccccc3)[C@H](c3ccccc3)OC(=O)[C@H]1[C@@H]2C(=O)N1CCN(c2ncccn2)CC1,-0.17
4,O=C1O[C@@H](c2ccccc2)[C@@H](c2ccccc2)N2[C@@H](c3ccc(OCCO)cc3)[C@]3(C(=O)Nc4ccc(C#CC5=CCCCC5)cc43)[C@@H](C(=O)NC[C@H](O)c3ccccc3)[C@H]12,-0.176
5,[N-]=[N+]=Nc1ccccc1C[C@]1(C(=O)NCCN2CCOCC2)COC(c2ccc(OCCCO)cc2)=N1,-0.34
6,O=C1OCCC=C[C@H]2OC34C=CCN(Cn5nnc6ccccc65)C(=O)[C@H]3N(CCCO)C(=O)[C@@H]4C12 (stereo not given in full),-0.0287
7,CC(C)[Si](C#C[Si](C(C)C)(C(C)C)C(C)C)(O[C@H](c1ccccc1)c1cn(Cc2ccccc2)nn1)C(C)C,-0.058
8,CC(C)N1C(=O)C[C@@](C(=O)O)(c2ccc([N+](=O)[O-])cc2)[C@H]1c1ccc(CO)cc1,0.589
9,C=CCC(OC(C)=O)[C@@H]1[C@@H](N(Cc2ccc(-c3ccccc3)cc2)C(=O)c2ccc(-c3ccccc3)cc2)c2cc(OCCCO)ccc2N1C(=O)c1ccc2ccccc2c1 (stereo not given in full),-0.473
10,COc1ccc([Si](C)(C)[C@@H]2[C@@H](CCO)O[C@]3(C(=O)N(Cc4ccccc4)c4ccc(N5CCOC5=O)cc43)[C@H]2C)cc1,0.774
11,[N-]=[N+]=Nc1ccccc1C[C@]1(C(=O)NCC(O)CO)COC(c2ccc(OCCCO)cc2)=N1 (stereo not given in full),0.371
12,CN(C)CCCCCCNC(=O)[C@@H]1C[C@@H]2C(=O)N3CCC[C@H]3C(=O)N2[C@@H]1c1cccc(OCCO)c1,0.759
13,CCOC(=O)C[C@H]1[C@H](OC(=O)c2cc3ccccc3oc2=O)[C@@H](NC(=O)c2ccccc2)c2cc(OCCCO)ccc2N1C(=O)c1ccccc1,0.0916
14,O=C1C2C=CC(C(O)c3cccc(O)c3)N(Nc3ccc([N+](=O)[O-])cc3)C2C(=O)N1c1ccccc1 (stereo not given),-0.335
15,C=CC[C@@]1(C(=O)NCCCOC)N=C(c2ccc(OCCCO)cc2)O[C@@H]1c1ccccc1,0.604
16,CCCCC(=C=CC[C@H](O)c1ccc(OCCO)cc1)CCO,0.0311
17,C=C(C(=O)CC[C@H](OC(=O)c1ccccc1-c1ccccc1C(=O)O)c1cccc(OCCO)c1)C(C)C,-0.302
18,COC(=O)[C@]1(CCS(=O)(=O)c2ccccc2)N=C(c2ccc(OCCCO)cc2)O[C@@H]1c1ccccc1N=[N+]=[N-],0.0652

row,SMILES,composite Z-score
1,C=C(/C(=C/C[C@H](OC(=O)c1ccncc1)c1ccc(CO)o1)c1cnc2ccccc2c1)C(C)C,-0.55
2,CC[C@@H]1C=C(C(=O)O)[C@H](c2ccc(C#N)cc2)N1S(=O)(=O)c1ccc(C)cc1,0.474
3,CCCCCCCCCCC(O)C1C=CC2C(=O)N(c3ccccc3)C(=O)C2N1Nc1ccc(C#N)cc1 (stereo not given),0.338
4,CC[C@@H]1C=C(C(=O)O)[C@H](c2ccccc2)N1S(=O)(=O)c1ccc(C)cc1,-0.12
5,O=C1O[C@H](c2ccccc2)[C@H](c2ccccc2)N2[C@H]1[C@@H](C(=O)O)[C@]1(C(=O)Nc3ccc(C#CCCO)cc31)[C@H]2c1ccccc1OCCO,-0.308
6,O=C1C2C=CC(C(O)c3ccco3)N(Nc3ccccc3F)C2C(=O)N1c1ccccc1 (stereo not given),1.49
7,COc1ccc([Si](C)(C)[C@@H]2[C@@H](CCO)O[C@]3(C(=O)N(Cc4cccc(NC(=O)[C@H](C)O)c4)c4ccccc43)[C@H]2C)cc1,0.234
8,CC(C)N1C(=O)C[C@@](C(=O)NC2CC2)(c2ccc([N+](=O)[O-])cc2)[C@H]1c1ccc(CO)cc1,-0.239
9,Oc1ccc2cc[n+](Cc3cc4c(cc3Br)OCO4)cc2c1,-0.399
10,CCOC(=O)C[C@H]1[C@H](OC(=O)c2ccc(-c3ccccc3)cc2)[C@@H](NC(=O)CC(C)C)c2cc(OCCCO)ccc2N1C(=O)c1ccc2ccccc2n1,-0.122
11,CCCCC(CC)C(O)C1C=CC2C(=O)N(c3ccccc3)C(=O)C2N1Nc1ccccc1F (stereo not given),-0.243
12,CCOC(=O)C[C@H]1[C@H](OC(=O)c2ccccc2-c2ccccc2)[C@@H](NC(=O)c2ccc3ccccc3n2)c2cc(OCCCO)ccc2N1C(=O)Cc1ccc(OC)cc1,-0.891
13,COCCCNC(=O)[C@@]1(CCC(=O)OC(C)(C)C)N=C(c2ccc(OCCCO)cc2)O[C@H]1c1ccccc1N=[N+]=[N-],0.289
14,OCCCC1=CC(c2ccc(CN3CCCC3)cc2)N(Cc2cc3c(cc2Br)OCO3)CC1 (stereo not given),-0.888
15,CCOC(=O)C[C@H]1[C@H](OC(=O)Cc2ccc3c(c2)OCO3)[C@@H](NC(=O)C2CCCCC2)c2cc(OCCCO)ccc2N1C(=O)c1ccccc1,0.394
16,COCC(=C=CC[C@H](O)c1ccccc1OCCO)C[C@H](O)c1ccccn1,0.2
17,[N-]=[N+]=NCc1ccccc1[C@@H]1OC(c2ccc(OCCCO)cc2)=N[C@]1(CCS(=O)(=O)c1ccccc1)C(=O)O,0.0313
